Most compounds without a hit are left out; they make up all but 2.4% or so of the library.
C diff HTS – C. difficile growth inhibition | AID 1259249 | Clostridium difficile clinical isolate growth, OD600, 24 h; hits give low values | actives 0.25% (n = 86,000) | growth activity, negative = inhibition, % at 16 µg/mL (by protocol);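 active = mean growth activity at or below -80% and every replicate also at or below -80%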;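 note: 0% = DMSO wells and -100% = levofloxacin 16 µg/mL wells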
Pf Dd2 growth – inhibitors of Plasmodium falciparum Dd2 growth; P. falciparum Dd2 growth, SYBR Green, 72 h; hits give low values; activity change, % at 10 µM; actives 2.3% (n = 94,000); in the data active = activity change below about -80%
An asterisk follows results filed as active; . = no result given.

SMILES	C diff HTS	Pf Dd2 growth
O=C(CN1CCOCC1)N1CC[C@@H]2[C@H](CO)Nc3ccc(-c4ccccc4)cc3[C@@H]21	-5	14
C[C@@H]1CN([C@@H](C)CO)C(=O)Cc2cc(NC(=O)Nc3ccccc3)ccc2O[C@H]1CN(C)Cc1ccc2c(c1)OCO2	3	-88*
C[C@@H]1CN([C@@H](C)CO)C(=O)c2cc(NC(=O)Nc3cccc4ccccc34)ccc2O[C@@H](C)CCCCO[C@H]1CN(C)S(=O)(=O)c1cccs1	.	-53
CC=Cc1ccc2n(c1=O)C[C@H]1[C@H](CO)[C@@H](C(=O)N(C)C)[C@@H]2N1Cc1cc(F)ccc1F (mixture of isomers)	1	.
COc1ccccc1CNC(=O)C[C@@H]1C[C@@H]2c3cc(NC(=O)Cc4ccncc4)ccc3O[C@@H]2[C@H](CO)O1	1	-47
COc1ccc2c3c(n(C)c2c1)[C@@H](CO)N(CC1CC1)CC31CCN(Cc2ccc(F)cc2)CC1	8	-77
CC(C)CC#Cc1ccc([C@@H]2[C@H](CO)N3CCCCN(S(=O)(=O)Cc4ccccc4)C[C@@H]23)cc1	-2	-84*
Cc1noc(C)c1S(=O)(=O)Nc1ccc2c(c1)CC(=O)N([C@@H](C)CO)C[C@H](C)[C@H](CN(C)C)O2	3	24
Cc1cccc(-c2ccc([C@H]3[C@@H](CO)N4CCCCN(CCC(F)(F)F)C[C@H]34)cc2)c1	33	-85*
O=C(C[C@H]1C[C@@H]2c3cc(NC(=O)Nc4ccccc4)ccc3O[C@@H]2[C@@H](CO)O1)NCc1cccnc1	1	-5
N#Cc1cccc(-c2ccc(C3[C@@H]4CN(S(=O)(=O)Cc5ccccc5)C[C@H]3N4)cc2)c1 (some centres not stated)	30	-27
CN1C(=O)c2cc(NC(=O)c3cscn3)ccc2OC[C@H]2O[C@H](CC(=O)NCC3CC3)CC[C@H]21	0	-3
COc1ccc(NC(=O)Nc2ccc3c(c2)C(=O)N([C@@H](C)CO)C[C@H](C)[C@H](CN(C)S(=O)(=O)c2ccc(C)cc2)OCCCC[C@@H](C)O3)cc1	.	-86*
CCS(=O)(=O)N1CCC2(CC1)CN(Cc1cccnc1)[C@@H](CO)c1c2c2ccc(OC)cc2n1C	1	-17
COc1cccc(NC(=O)N(C)C[C@H]2Oc3cc(C#Cc4ccccc4)ccc3S(=O)(=O)N([C@@H](C)CO)C[C@@H]2C)c1	51	-82*
C[C@H]1CCCCO[C@H](CN(C)Cc2ccc(C(F)(F)F)cc2)[C@@H](C)CN([C@@H](C)CO)C(=O)c2cc(NC(=O)Nc3ccccc3)ccc2O1	5	-6
C[C@@H]1CCCCO[C@@H](CN(C)CC2CCCCC2)[C@H](C)CN([C@H](C)CO)C(=O)c2cc(NS(=O)(=O)c3cccs3)ccc2O1	24	-53
CC(C)NC(=O)N1[C@@H]2CNC[C@H]1C2c1ccc(-c2ccc(C#N)cc2)cc1 (some centres not stated)	-4	14
C[C@H]1CCCCO[C@@H](CN(C)C(=O)Nc2ccc(C(F)(F)F)cc2)[C@@H](C)CN([C@@H](C)CO)C(=O)c2cc(NC(=O)C3CCCCC3)ccc2O1	0	-83*
C[C@@H]1CN([C@@H](C)CO)C(=O)Cc2cc(NS(=O)(=O)c3cn(C)cn3)ccc2O[C@H]1CN(C)Cc1ccc(Cl)c(Cl)c1	-11	-39
COc1ccccc1-c1cn(CC[C@@H]2CC[C@H](NC(=O)NC(C)C)[C@@H](CO)O2)nn1	1	-4
Cc1ccc(S(=O)(=O)Nc2ccc3c(c2)C(=O)N([C@@H](C)CO)C[C@@H](C)[C@@H](CN(C)Cc2ccc(C(=O)O)cc2)O3)cc1	-2	12
N#C[C@@H]1[C@H](c2ccc(C3=CCCCC3)cc2)[C@H](CO)N1C(=O)NC1CCCC1	37	-83*
COCC(=O)N1CCC2(CC1)CN(C(=O)c1ccccn1)[C@@H](CO)c1c2c2ccc(OC)cc2n1C	1	29
C[C@@H]1CN([C@@H](C)CO)C(=O)c2cc(NC(=O)Cc3cn(C)c4ccccc34)ccc2O[C@H]1CN(C)S(=O)(=O)c1ccccc1	6	-22
SMILES	C diff HTS	Pf Dd2 growth
C[C@@H](NC(=O)C[C@H]1C[C@@H]2c3cc(NS(=O)(=O)c4ccc(F)cc4)ccc3O[C@@H]2[C@H](CO)O1)c1ccccc1	-10	-99*
COc1ccc(S(=O)(=O)N(C)C[C@@H]2Oc3ccc(NC(=O)Nc4cccc5ccccc45)cc3CC(=O)N([C@@H](C)CO)C[C@@H]2C)cc1	6	-42
C[C@@H]1CN([C@H](C)CO)C(=O)c2cc(NC(=O)Nc3ccc4c(c3)OCO4)ccc2O[C@@H](C)CCCCO[C@@H]1CN(C)S(=O)(=O)c1ccc(Cl)cc1	7	-88*
C[C@@H]1CCCCO[C@H](CN(C)S(=O)(=O)c2ccc(Cl)cc2)[C@H](C)CN([C@@H](C)CO)C(=O)c2cc(NC(=O)Nc3ccc4c(c3)OCO4)ccc2O1	-3	-85*
Cc1ccc(S(=O)(=O)N(C)C[C@H]2OCCCC[C@H](C)Oc3ccc(NC(=O)NC4CCCCC4)cc3C(=O)N([C@H](C)CO)C[C@H]2C)cc1	-3	-83*
C[C@@H]1CCCCO[C@H](CN(C)Cc2ccc(C(F)(F)F)cc2)[C@@H](C)CN([C@@H](C)CO)C(=O)c2cc(NC(=O)c3ccccc3)ccc2O1	23	-86*
C[C@H](CO)N1C[C@H](C)[C@@H](CN(C)Cc2ccc(C(=O)Nc3ccccc3N)cc2)Oc2ccc(NS(=O)(=O)c3ccccc3)cc2C1=O	-6	35
C[C@@H]1CCCCO[C@@H](CN(C)S(=O)(=O)c2ccc(F)cc2)[C@H](C)CN([C@H](C)CO)C(=O)c2cc(NS(=O)(=O)c3cccs3)ccc2O1	2	-48
CCNC(=O)C[C@H]1CC[C@@H]2[C@@H](COc3ccc(NC(=O)Nc4cccc(OC)c4)cc3C(=O)N2C)O1	-3	-21
Cn1cnc(CCNC(=O)C[C@H]2CC[C@@H]3[C@H](COC[C@H](O)CN3C(=O)Nc3ccccc3)O2)c1	-1	5
CCCN1C[C@H](C)[C@@H](OC)CN(C)C(=O)c2cc(NC(=O)Nc3cccc(F)c3)ccc2OC[C@H]1C	6	-82*
C[C@@H]1CN([C@@H](C)CO)C(=O)c2cc(NS(=O)(=O)c3ccc(F)cc3)ccc2O[C@H]1CN(C)Cc1ccc(C(=O)Nc2ccccc2N)cc1	-5	-85*
Cc1ccc(S(=O)(=O)N(C)C[C@@H]2Oc3ccc(NS(=O)(=O)c4ccc(Cl)cc4)cc3CC(=O)N([C@H](C)CO)C[C@H]2C)cc1	5	-39
N#Cc1cccc(-c2ccc3c(c2)[C@@H]2[C@@H](CCN2C(=O)c2ccncc2)[C@H](CO)N3)c1	-1	-39
C[C@@H]1CCCCO[C@@H](CN(C)CC2CCCCC2)[C@H](C)CN([C@H](C)CO)C(=O)c2cc(NC(=O)Nc3ccccc3)ccc2O1	16	-84*
CN(C)C(=O)C[C@H]1C=C[C@@H](NC(=O)C2CC2)[C@H](CO)O1	-4	.
N#C[C@@H]1[C@@H](c2ccccc2-c2ccccc2)[C@H](CO)N1C(=O)Cc1ccccc1	-10	24
CO[C@@H]1CN(C)C(=O)c2ccc(NS(=O)(=O)c3ccccc3)cc2OC[C@H](C)N(Cc2cccnc2)C[C@H]1C	2	-4
N#Cc1cccc(-c2ccc(C3[C@@H]4CN(C(=O)C5CCCC5)C[C@H]3N4)cc2)c1 (some centres not stated)	13	-69

Screening data (PubChem)
